Cycloheximide cs – Cycloheximide Counterscreen for Small Molecule Inhibitors of Shiga Toxin; cell reporter, cycloheximide protein synthesis inhibition counterscreen; max response, %; 12% of 300,000 active; in the data active = max response mostly above about 13%, no sharp cut-off; inactive = mostly below about 14%; also: read at 38.3 µM for the half of the compounds with a filed dose; 0% is about no effect
Shiga toxin inh – A qHTS for Small Molecule Inhibitors of Shiga Toxin | Vero cells, Shiga toxin protein synthesis inhibition reporter | inhibition, % at 38.7 µM | AID 2315, 2010 | 9.2% of 290,000 active; in the data active = inhibition mostly above about 28%, no sharp cut-off; inactive = mostly below about 43%; also: 0% is about no effect
Pf growth 96h – Primary qHTS for delayed death inhibitors of the malarial parasite plastid, 96 hour incubation; Potency, µM (series often up to 28.7 µM), for inactives: at the highest dose activity change, negative = inhibition, actives largely listed as inhibitors; 6.9% of 320,000 active; AID 504834, 2011; P. falciparum luciferase reporter growth, 96 h; also: potency is read from the fitted curve at half-maximal effect; % is scaled to controls: 0 for no effect and ±100 for the full control effect
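Plates of compound plus infected erythrocytes (2% hematocrit, 0.05% parasitemia final) incubate 96 hours, 37 C, 5% CO2. Detection reagent added; reduced luminescence from the parasites' luciferase reporter flags inhibition.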
AMA1 RON2 block – qHTS for Inhibitors of AMA1-RON; Towards Development of Antimalarial Drug Lead: Primary Screen | Plasmodium falciparum AMA1 (3D7) - RON2 peptide interaction | AlphaScreen AMA1-biotinylated RON2 peptide binding | Potency, µM (highest dose often 58.2 µM), for inactives: top-dose activity change, negative = inhibition, actives largely listed as inhibitors | 0.2% of 360,000 active | AID 720542, 2013;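 also: potency is read from the fitted curve at half-maximal effect; 0% = vehicle wells and -100% = peptide control; nearly all actives have a fitted effect of over 45% in size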
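AMA1 (3D7) with his tag at 25 nM final met compounds first, then biotinylated RON2 peptide at 25 nM; detection used donor plus acceptor beads, 10 µg/mL apiece, read by AlphaScreen after 30 min at room temperature.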
Pf growth 48h – Primary qHTS for delayed death inhibitors of the malarial parasite plastid, 48 hour incubation; P. falciparum luciferase growth in erythrocytes, 48 h; Potency, µM (highest dose often 28.7 µM), without a hit: at the highest dose activity change, negative = inhibition, usual class: inhibitors; 5.9% of 310,000 active; AID 504832, 2011; also: potency is read from the fitted curve at half-maximal effect; % is scaled to controls: 0 for no effect and ±100 for the full control effect
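In quantitative HTS format, infected erythrocytes bearing luciferase-reporter parasites were treated for a single generation at 37 C. Luminescence after adding detection reagent served as the growth measure.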
SARS PLP yeast – qHTS of Yeast-based Assay for SARS-CoV PLP; Potency, µM (highest dose often 32.9 µM), for inactives: at the top dose activity, positive = growth rescue, actives largely listed as activators; AID 485353, 2010; S. cerevisiae expressing SARS-CoV PLpro, growth rescue; 0.19% of 330,000 active; calls by dose curve; also: potency is read from the fitted curve at half-maximal effect; 0% is about no effect; nearly all actives have a fitted effect of over 55% in size
Numbers without * were called inactive; u = inconclusive; x = no result given; + = active, no number; [ ] = another dose, or the depositor's remark. In the library only some 19% were active in any assay of this set; here they are far more common. Unless noted, calls follow the shape of the dose curve; as a rule, active = well fitted curve in the direction sought with a large enough effect; inconclusive = small, poorly fitted or top-dose-only effect, or another doubt; inactive = no such curve, though single readings can be large; an effect the other way counts as inactive or inconclusive.

SMILES | Cycloheximide cs | Shiga toxin inh | Pf growth 96h | AMA1 RON2 block | Pf growth 48h | SARS PLP yeast
COc1ccccc1CCc1nnc(CCC(=O)NCC[C@@H]2C[C@@H]3C=C[C@H]2C3)o1 | 13* | 24 | 2% | u | 3% | 0%
CC(=O)OC(C)=O | x | x | u | 7% | 46% | -2%
Cc1cc(C)cc(-n2ncc3c2CCCC3NC(=O)c2csnn2)c1 (stereo not drawn) | 14 | 22* | u | -7% | u | 0%
COc1cccc(C(=O)N/N=C(\CC(C)C)c2ccccc2)c1 | 22* | 55* | -17% | 31% | 4% | -20%
O=C(O)c1cc(-c2cccc3ccccc23)nc2ccccc12 | -2 | -12 | 6% | -1% | 26% | -2%
O=S(=O)(c1ccc(F)cc1)N1CCC(n2cnc3ccccc32)CC1 | -5 | -13 | 54% | 13% | 14% | 1%
Cc1ccccc1Cn1ccc(=NCc2ccccc2)cc1 | -2 | 2 | 0.33µM* | -3% | 0.74µM* | 6%
Cc1cc(NC(=O)C2CC(=O)N(c3ccccc3C)C2)no1 (stereo not drawn) | -3 | -2 | 12µM* | -10% | 16% | 0%
Cc1ccc(CN(C)C(=O)CSc2nnc3n2CCCCC3)c(C)c1 | x | x | 7.4µM* | -5% | u | 1%
Cc1ccc(CN2CCN(Cc3cn[nH]c3-c3cccc(F)c3)CC2CCO)o1 (stereo not drawn) | 2 | 7 | u | 6% | u | 0%
CC(C)c1nc2ccc(NC(=O)C3CCCCC3)cc2[nH]1 | 6 | 19 | -6% | 4% | 6% | 7%
COc1ccc(COC(=O)N/N=C(\C)CC(=O)Nc2ccc(Cl)cn2)cc1 | 14 | 17 | 39% | 24% | 24% | 1%
Cc1ccc(Nc2nc(-c3c(C)nc4ccccn34)cs2)cc1 | -1 | -11 | 10µM* | -1% | 12µM* | -26%
COC(=O)c1onc(-c2c(C)cc(C)cc2C)c1C(=O)OC | -3 | -16 | -1% | 45% | 16% | -10%
CCOc1ccc(NC(=O)Nc2cccn(Cc3ccccc3)c2=O)cc1 | 31* | 33 | u | -18% | -15% | -2%
CCC(=O)N(CCc1ccccc1)Cc1cc2cc(OC)ccc2[nH]c1=O | -5 | 0 | -8% | -9% | 2.1µM* | 2%
N=c1oc2ccc(Cl)cc2cc1C(=O)Nc1ccc(F)cc1 | 24* | 44* | 10% | 2% | 24% | 2%
CCCCCCCCN1C(=O)[C@H](CC(=O)NCC2CCCCC2)C[C@@]2(C(=O)OCC)CCC=C12 | x | x | x | -10% | x | x
C[C@@H]1CN([C@@H](C)CO)C(=O)c2cccc(NS(C)(=O)=O)c2O[C@H]1CN(C)Cc1ccc(C(=O)O)cc1 | x | x | x | 2% | x | -3%
Cn1cc(Br)c(C(=O)N/N=C/c2cccc(OC3CSC3)c2)n1 | 57* | + | -3% | 9% | 34% | 14%
C/C(=N/NS(=O)(=O)c1ccccc1)c1ccc(NC(=O)C2CC2)cc1 | 2 | 30 | u | 4% | 1% | 1%
O=C(O)c1ccc(N=N/C(=N\Nc2ccc(C(=O)O)cc2)c2ccccc2)cc1 | x | x | 212% | -25% | 84% | -1%
O=C(Cn1cnc2c(nnn2Cc2ccc(F)cc2)c1=O)NCc1ccccc1 | -2 | -7 | -26% | 9% | 9.3µM* | 3%
CCOC(=O)c1cn2nc(Oc3ccc(NC(C)=O)cc3)ccc2n1 | 25* | 59* | 14% | 25% | 1% | 0%
CCc1c(C)sc(NC(=O)Cn2nc(C(F)(F)F)c3c2CCCC3)c1C#N | 1 | -13 | 16% | 1% | 20% | 2%
SMILES | Cycloheximide cs | Shiga toxin inh | Pf growth 96h | AMA1 RON2 block | Pf growth 48h | SARS PLP yeast
O=C(/C=C/c1c(Cl)cccc1Cl)N1CCN(c2ncccn2)CC1 | 4 | -13 | x | -5% | 17% | 4%
CN(C)CCCN(C(=O)c1ccc(S(=O)(=O)N(C)C)cc1)c1nc2cc3c(cc2s1)OCO3 | 8 | 14 | 18% | 6% | u | -1%
CC(=O)c1ccc(OCc2cc(C(=O)N(C)C(C)c3nccs3)no2)cc1 (stereo not drawn) | 30* | 35* | 38% | 2% | -4% | -19%
CCOC(=O)N1CCC(N2CCCC(CO)(Cc3cccc(OC)c3)C2)CC1 (stereo not drawn) | -1 | -18 | 3.3µM* | -9% | u | -1%
O=C(CCCCCNC(=O)N1CCn2c1nc1ccccc12)NCc1ccc(F)cc1 | 8 | 9 | u | -10% | u | 3%
CCOC(=O)C(C#N)=C1CCC=C(C)C1 | x | x | x | -3% | x | x
CN(C)CCNC(=O)C(=O)Nc1cc2c3c(c1)CCN3C(=O)CC2 | -3 | -3 | 18% | 2% | 19% | 1%
CCN(C(=O)Cc1ccc(Br)cc1)C1CCCCC1 | -1 | 12 | -29% | 12% | -22% | x
O=C(CCNC(=O)c1ccccc1)N/N=C/c1ccc([N+](=O)[O-])cc1 | -2 | -4 | u | 19% | -4% | -5%
C=CCNC(=O)Nc1ccc(OCC)cc1 | 12* | 10 | x | -1% | 25% | 1%
O=C(Nc1ccc(-c2nc3ccccc3o2)cc1)C1CCCO1 (stereo not drawn) | 37* | 73* | x | -1% | 113% | -15%
CCOC(=O)C1(CCc2ccccc2)CCN(C(=O)C(C)n2cncn2)CC1 (stereo not drawn) | -3 | 19 | u | 4% | -1% | -1%
Cc1ccc(CNC(=O)CNC(=S)N(Cc2ccccc2)Cc2cccnc2)cc1 | -2 | -14 | u | -3% | -15% | 3%
COCCn1c(C)cc(C2=NNC(=Nc3ccc(OC)cc3)SC2)c1C | 10 | 20 | 3.7µM* | 11% | 13µM* | -6%
CCCOc1ccc(C(=O)Nc2ccc(N3CCN(C(C)=O)CC3)cc2)cc1 | 4 | 52 | -17% | -11% | u | 10%
Cc1nc([N+](=O)[O-])cn1-c1ccc(N)cc1 | -8 | -11 | 12µM* | 8% | 5% | 3%
CCCCCCSc1ccc([C@@H]2[C@@H]3C(=O)N(C)C(=O)[C@@H]3[C@]3(C(=O)OC)CCCCN23)cc1 | x | x | x | 0% | x | -19%
NC(=S)Cc1nc(-c2ccc(Cl)cc2)cs1 | 29 | 80* | u | 70% | 30% | -3%
CCSc1nsc(NC(=O)Nc2cccc(F)c2)n1 | 39* | x | 65% | 5% | 5.9µM* | -23%
COc1ccc(-c2c(S(=O)(=O)c3ccccc3)cnn2-c2ccccc2)cc1 | 7 | -27 | 6.6µM* | -20% | u | -4%

Bioassay records as filed in PubChem BioAssay.
